Only some compounds are listed: those with a hit (about 19% of all), similar ones and a draw of the others.
DT40 TDP1 no CPT – qHTS for Inhibitors of human tyrosyl-DNA phosphodiesterase 1 (TDP1): qHTS in cells in absence of CPT; 15% of 420,000 active; Potency, µM (titrated, usually from 46.2 µM), hits mostly inhibitors; AID 686978, 2013; DT40 Tdp1-/- hTDP1 cells, no CPT, ATP luminescence, 48 h; also: nearly all actives have a fitted effect of over 55% in size
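Chicken DT40 Tdp1-/- cells stably complemented with human TDP1 were seeded at 400 cells/well with DMSO in place of 20 nM camptothecin. After compound pinning, cells grew at least 48 hr at 37 °C; viability read by CellTiter-Glo luminescence.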
HT1080 IDH1KD tx – qHTS for induction of synthetic lethality in tumor cells producing 2HG: qHTS for the HT-1080-IDH1KD cell line; 2% of 360,000 active; HT-1080 IDH1 knockdown viability, ATP luminescence, 48 h; Potency, µM (doses to about 46.1 µM), actives largely listed as cytotoxic; AID 686971, 2013
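In this qHTS, HT-1080 cells depleted of IDH1 are exposed for 48 h at 37 °C to compound titrations. Toxicity is scored from CellTiter-Glo luminescence, with DMSO as full viability and medium alone as none.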
TDP1 cell CPT – qHTS for Inhibitors of human tyrosyl-DNA phosphodiesterase 1 (TDP1): qHTS in cells in presence of CPT; chicken DT40 Tdp1-/-;hTDP1 cells + 20 nM CPT, ATP luminescence, 48 h; Potency, µM (titrated, usually from 46.2 µM), usual class: inhibitors; 12% of 420,000 active; AID 686979, 2013; also: nearly all actives have a fitted effect of over 55% in size
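Chicken DT40 Tdp1-/- cells stably complemented with human TDP1 were seeded at 400 cells/well in medium containing 20 nM camptothecin, exposed to pin-transferred compounds, and grown at 37 °C for at least 48 hr. Viability was read as ATP luminescence.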
IL-1B inflam inh – qHTS for Inhibitors of Inflammasome Signaling: IL-1-beta AlphaLISA Primary Screen | THP-1 LPS/ATP IL-1B secretion, AlphaLISA, 16 h; active compounds read low | activity change, % at 57.5 µM | 4.7% of 360,000 active; in the data active = activity change below about -50%; inconclusive = mostly about -30% to -49%
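THP-1 cells pretreated 1 hr with compounds (up to 57.5 uM final), then stimulated with LPS (250 ng/mL final) plus ATP (1.25 mM final); secreted IL-1B measured by AlphaLISA after 16 hr, decreased signal indicating inhibition.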
ELG1 repair inh – qHTS screen for small molecules that inhibit ELG1-dependent DNA repair in human embryonic kidney (HEK293T) cells expressing luciferase-tagged ELG1; HEK293T ELG1-luciferase reporter, luminescence, 16 h; DNA damage induced by 5-fluorouridine; AID 504467, 2011; Potency, µM (top dose mostly 46.1 µM), hits mostly inhibitors; 2.3% of 330,000 active; also: nearly all actives have a fitted effect of over 55% in size
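Luminescence from the luciferase reporter, measured 30 min after ONE-Glo reagent at room temperature, was the read-out. Beforehand, 2,000 cells per well were exposed for 16 hr at 37 °C to 5-fluorouridine together with compound or vehicle.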
HT1080-NT tox – qHTS for induction of synthetic lethality in tumor cells producing 2HG: qHTS for the HT-1080-NT fibrosarcoma cell line. HT-1080-NT fibrosarcoma viability, CellTiter-Glo ATP luminescence, 48 h. Potency, µM (doses to about 46.1 µM), actives largely listed as cytotoxic. 1.6% of 360,000 active. AID 686970, 2013;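 also: NT is the 2HG producing partner of a matched IDH1 knockdown line; nearly all actives have a fitted effect of over 55% in size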
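750 cells/well, RPMI + 5% FBS; 2 h settle, compound pin-transfer, 48 h at 37 degrees C. CellTiter-Glo 10 min RT, luminescence. Normalized to DMSO and media-only wells.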
A number is an active result; 0 = inactive; ? = inconclusive; - = not tested or not shown; ! = not active in a repeat; [ ] = another dose, or the depositor's remark. Unless noted, calls follow the shape of the dose curve; as a rule, active = well fitted curve in the direction sought with a large enough effect; inconclusive = small, poorly fitted or top-dose-only effect, or another doubt; inactive = no such curve, though single readings can be large; an effect the other way counts as inactive or inconclusive.

SMILES | DT40 TDP1 no CPT | HT1080 IDH1KD tx | TDP1 cell CPT | IL-1B inflam inh | ELG1 repair inh | HT1080-NT tox
COc1cc(-c2nc3cnccn3c2Nc2c(C)cccc2C)ccc1O | ? | 0 | ? | 0 | 0 | 0
COc1cccc2cc(C(=O)NCc3ccc(Cl)cc3)c(=N)oc12 | ? | 0 | 23µM | -91 | 0 | 0
CC(=O)Nc1cc(-c2ccccc2)cn2c(-c3ccc(F)c(Cl)c3)cnc12 | ? | ? | 23µM | 0 | - | 0
CC(=O)c1ccc(N2CCN(C(=O)c3ccc(Cn4c(=S)[nH]c5ccc(N6CCOCC6)cc5c4=O)cc3)CC2)cc1 | 2.6µM | 0 | 3.3µM | 0 | ? | 0
Cc1cccc(N2CCN(S(=O)(=O)c3cn(C)cn3)CC2)c1C | 0 | 0 | 0 | 0 | 0 | 0
COc1ccc(CNC(=O)c2cc(-c3cccs3)on2)cc1 | 0 | 0 | 0 | 0 | ? | 0[9.24 µM]
COc1ccc(OCc2nnc(SCC(=O)c3c(N)n(C)c(=O)n(C)c3=O)n2-c2ccccc2F)cc1 | - | - | - | - | 0 | -
O=C(Nc1ccc(S(=O)(=O)N2CCOCC2)cc1)c1ccc(Cl)cc1Cl | 20.6µM | 0 | ? | 0 | 0 | 0
O=C(O)CSc1ncnc2sc3c(c12)CCCC3 | 0 | 0 | 0 | 0 | ? | 0
Cc1nc2sccn2c1-c1csc(NCc2ccccc2)n1 | 13µM | 0 | 16µM | -73 | 0 | ?
N#CCC(=O)NN | 0 | - | 0 | - | - | -
c1cnn(Cc2cnc(N3CCOCC3)s2)c1 | 0 | 0 | 0 | 0 | 0 | 0
Cc1nc2sc3c(=O)[nH]nnc3c2c(C)c1Br | 0 | 0 | 0 | 0 | 0 | 0
Cc1cccc2c(=O)cc(CSCC(=O)Nc3ccc(Cl)cc3)[nH]c12 | 0 | - | 0 | - | - | -
COc1ccc(C(=O)/C=C/c2ccccc2OC)c(OC(=O)c2ccc([N+](=O)[O-])cc2)c1 | ? | 0 | ? | -97 | - | 0
S=C(NCc1ccco1)N1CCN(c2nc(-c3ccc(Cl)cc3)cs2)CC1 | ? | ? | ? | -61 | ? | ?
CSc1ccc(-c2nnn(CC(=O)Nc3sc4c(c3C#N)CCC(C(C)(C)C)C4)n2)cc1 (stereo unspecified) | 0 | - | 0 | - | - | -
O=C(NCc1cccc(C(F)(F)F)c1)C1CCC(=O)N(C2CCCCCC2)C1 (stereo unspecified) | ? | 0 | 0 | ? | 0 | 0
Cc1ccc(-c2nc3c4ccccc4n(CC(=O)NCc4ccc(F)cc4)c(=O)n3n2)cc1 | 0 | - | 0 | - | - | -
C[C@@H]1CN([C@@H](C)CO)S(=O)(=O)c2ccc(-c3ccc(C#N)cc3)cc2O[C@@H]1CN(C)Cc1ccccn1 | 13µM | 0 | ? | 0 | - | 0
CCc1ccc(N(CC(=O)NC)S(C)(=O)=O)cc1 | 0 | 0 | 0 | 0 | 0 | 0
O=[N+]([O-])c1ccc(Cl)c(S(=O)(=O)NCCc2ccccn2)c1 | 0 | 0 | 0 | 0 | 0 | 0
Cc1ccc(-c2nc(CCNC(=O)C(=O)Nc3ccc(C)cc3C)cs2)cc1 | 0 | - | 0 | - | - | -
CCN(CC)c1ccc(N=Cc2c(C)[nH]c3ccccc23)cc1 | 9.2µM | ? | 6.5µM | 0 | 0 | ?
COc1ccc(NC(=O)c2cc(C3CCCCN3C(=O)c3cc(C(C)(C)C)nn3C)on2)c(C)c1 (stereo unspecified) | 20.6µM | 0 | ? | 0 | - | 0
SMILES | DT40 TDP1 no CPT | HT1080 IDH1KD tx | TDP1 cell CPT | IL-1B inflam inh | ELG1 repair inh | HT1080-NT tox
C#CCCc1cocc1/C=[N+](\[O-])c1ccc(C(=O)OCC)cc1 | 0 | 0 | 0 | 0 | ? | 0
C(=N\NC(=Nc1ccccc1)c1ccccn1)/c1ccccn1 | 10.3µM | 0 | 10.3µM | 0 | ? | 0
COc1cccc(CNC(=O)c2cc(Sc3cccc(Cl)c3)nc3ccccc23)c1 | 15µM | - | ? | - | - | -
Cc1nnc(SCCn2c(N3CCC(Cc4ccccc4)CC3)nc3c2c(=O)[nH]c(=O)n3C)s1 | 16µM | 0 | ? | 0 | 9.2µM | 0
CC1=C(C(=O)Nc2ccccc2)C(c2cccnc2)n2ncnc2N1 (stereo unspecified) | 0 | 0 | 0 | 0 | 0 | 0
CCCCCCCCCCOC(=O)Cn1c(COc2ccc(OC)cc2)[n+](C)c2ccccc21 | 2.6µM | 13µM | 2.6µM | -108! | ? | 21µM
COc1cccc(N2CCN(C(=O)c3cccc(NC4=NC5CS(=O)(=O)CC5S4)c3)CC2)c1 (stereo unspecified) | 0 | 0 | 0 | 0 | 0 | 0
Cc1nc2ccc(C(=O)NCC3CCC4(CCN(Cc5cccnc5)CC4)O3)cc2nc1C (stereo unspecified) | 0 | - | 0[9.04 µM] | - | - | -
CC(C)c1ccc(/C=C/C(=O)NC(=S)Nc2ccc(CN3CCOCC3)cc2)cc1 | 18µM | ? | 9.2µM | -65 | ? | ?
COCCOC(=O)c1c(C)oc2ccc(O)c(CN3CCC(C)CC3)c12 (tested in a mixture with another compound) | ? | 0 | ? | -52 | - | 0
NC(=O)COC(=O)CC12CC3CC(CC(Br)(C3)C1)C2 | 0 | 0 | 0 | 0 | 0 | 0
COc1cc(OC)cc(-c2c(-c3ccc(F)cc3)c3cc(-c4cnc(OC)nc4)ccc3n2C)c1 | 13µM | 0 | 16µM | 0 | ? | 0
CCN(CC)c1ccc(C2C(C(=O)OC(C)C)C(=O)CC(C)(O)C2C(=O)OC(C)C)cc1 (stereo unspecified) | 13µM | 0 | 15µM | 0 | ? | 0
CS(=O)(=O)c1ccc(/C=C2\C=Cc3ccccc32)cc1 | 20µM | - | ? | - | - | -
CC1(C(=O)NS(=O)(=O)c2cccc(C#N)c2)CCN1C(=O)CCc1ccccc1 (stereo unspecified) | 0 | ? | 0 | 0 | - | 0
CC(=O)N1CC(C)Sc2ccc(S(=O)(=O)NCCc3ccccc3)cc21 (stereo unspecified) | 10.3µM | 0 | 13µM | 0 | 0 | 0
Cc1nn(C(=O)c2ccccc2F)c(C)c1S(=O)(=O)N1CCOCC1 | 0 | - | 0 | - | - | -
Cc1c(C)c2ccc(OC(C)C(=O)NCCc3c[nH]c4ccccc34)cc2oc1=O (stereo unspecified) | ? | 0 | ? | 0 | 0 | 0
O=C(Cc1cc(=O)[nH][nH]1)N/N=C/C=C/c1ccccc1 | 29µM | 0 | ? | ? | ? | 0
